Assay results as given in PubChem BioAssay (Tox21).
Inconclusive results are not listed. Activity calls are given as the source filed them. Calls follow the shape of the dose curve; as a rule, active = well fitted activation curve with a large enough effect in the signal ratio in the repeat runs (not every such curve was filed as active); inconclusive = weak or mixed curves; inactive = flat fitted curve, though single readings scatter; the % refers to the signal ratio. Where a SMILES comes first, the peptide text is derived from it. [ ]: non-standard residue; d: D form. pGlu = O=C1CC[C@@H](C(=O)O)N1

Experiment: qHTS assay to identify small molecule agonists of H2AX (AID 1224845); also: potency is read from the fitted curve at half-maximal effect
Conditions: CHO-K1 phospho-H2AX Ser139 HTRF, 3 h; series mostly up to 154 µM; activation (H2AX phosphorylation): at the top concentration
In short: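 Wild-type CHO-K1 cells plated overnight, then exposed 3 hr at 37C to compounds at 15 concentrations (0.76% DMSO). Lysed, then HTRF anti-pH2AX(S139)-cryptate/anti-H2AX-d2 detection after 24 hr at room temperature; emissions 665 and 620 nm.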
% is scaled to controls: 0 for no effect and ±100 for the full control effect.

| Compound | activation (H2AX phosphorylation) | Potency |
| --- | --- | --- |
| Clc1cc(Cl)c(Cl)nc1Cl | 0.445% (inactive) |  |
| C[C@@H]1CCC[C@H](C)N1 | 1.4% [at 70.9 µM] (inactive) |  |
| O=C(O)CC(C(=O)O)S(=O)(=O)O (configuration not stated) | -0.565% (inactive) |  |
| [O-][n+]1cccc(CO)c1 | -1.78% [at 70.9 µM] (inactive) |  |
| CC(=O)c1ccccc1[N+](=O)[O-] | 0.069% (inactive) |  |
| Cc1cccc(C)c1NC(=O)CC12CCCN1CCC2 | -0.208% [at 70.9 µM] (inactive) |  |
| OCCCCCO | -2.18% (inactive) |  |
| CC(COc1ccccc1)NN (configuration not stated) | -1.33% [at 70.9 µM] (inactive) |  |
| NS(=O)(=O)Cc1noc2ccccc12 | -2.9% [at 70.9 µM] (inactive) |  |
| Cc1cc(C)c(N=Nc2c(O)c(S(=O)(=O)O)cc3cc(S(=O)(=O)O)ccc23)cc1C | 1.25% [at 14 µM] (inactive) |  |
| Nc1c2c(nc3c1CCC3)CCCC2 | -3.19% [at 70.9 µM] (inactive) |  |
| CCCCCCCCN1CCCC1=O | 0.845% (inactive) |  |
| O=S(=O)(O)c1cccc(S(=O)(=O)O)c1 | 1.14% (inactive) |  |
| CCCO[Si](OCCC)(OCCC)OCCC | 2.23% (inactive) |  |
| C=CCCCCCCCCC(=O)OCC | -3.45% (inactive) |  |
| CO[Si](C)(OC)c1ccccc1 | 0.235% (inactive) |  |

| Compound | activation (H2AX phosphorylation) | Potency |
| --- | --- | --- |
| C=CCCC(=O)O | 1.1% (inactive) |  |
| O=Cc1cccc(Br)c1 | -2.55% (inactive) |  |
| CN1C(C)(C)CC(O)CC1(C)C | -1.28% (inactive) |  |
| C[N+]1(CC2COC(c3ccccc3)(c3ccccc3)O2)CCCCC1 (configuration not stated) | -1.86% [at 31.6 µM] (inactive) |  |
| Clc1cc(Cl)cc(Cl)c1 | -0.0838% (inactive) |  |
| CCOC(=O)COC(=O)c1ccccc1C(=O)OCC | -0.569% (inactive) |  |
| CN1CCC(=C2c3ccccc3CCc3cccnc32)CC1 | -1.09% [at 70.9 µM] (inactive) |  |
| Cc1nc(C2CCCCC2)c(-c2ccc(S(N)(=O)=O)c(F)c2)o1 | -0.209% [at 70.9 µM] (inactive) |  |
| Nc1ccn([C@@H]2O[C@H](CO)[C@@H](O)C2(F)F)c(=O)n1 |  | 982 nM (active) |
| CCCCCCC1CCC(=O)O1 (configuration not stated) | -1.92% (inactive) |  |
| C=COCC1CCC(COC=C)CC1 (configuration not stated) | -0.0926% (inactive) |  |
| CC1(C)OC[C@@H](COC(=O)CCc2ccc(OC[C@@H](O)CNCCNC(=O)N3CCOCC3)cc2)O1 | -0.172% [at 70.9 µM] (inactive) |  |
| CC(=O)Oc1cccc(C)c1 | -0.76% [at 70.9 µM] (inactive) |  |
| O=C(O)CCCC[P+](c1ccccc1)(c1ccccc1)c1ccccc1 | 1.51% [at 70.9 µM] (inactive) |  |
| CCCCOCCOC(=O)CCCCCCCCC(=O)OCCOCCCC | 0.849% (inactive) |  |
| CCNC(=O)[C@@H]1CCCN1C(=O)[C@H](CCCN=C(N)N)NC(=O)[C@H](CC(C)C)NC(=O)CNC(=O)[C@H](Cc1ccc(O)cc1)NC(=O)[C@H](CO)NC(=O)[C@H](Cc1c[nH]c2ccccc12)NC(=O)[C@H](Cc1cnc[nH]1)NC(=O)[C@@H]1CCC(=O)N1 ([pGlu]HWSYGLRP-NHEt) | -2.65% [at 70.9 µM] (inactive) |  |

Experiment: qHTS assay to identify small molecule agonists of the hypoxia (HIF-1) signaling pathway (AID 1224846)
Conditions: HRE-bla ME-180 cells, beta-lactamase ratio, 17 h; series mostly up to 76.8 µM; activation: at the top concentration
In short: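 Steps: seed ME-180 HRE-bla cells (2,000/well, 0.5% dialyzed FBS); incubate 5 hrs at 37C; pin-transfer compounds or DMSO; incubate 17 hrs; add LiveBLAzer B/G substrate CCF4-AM; measure reporter activation by FRET.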

| Compound | activation |
| --- | --- |
| Clc1cc(Cl)c(Cl)nc1Cl | 0.0002% (inactive) |
| CCOC(=O)OC(C)OC1=C(C(=O)Nc2ccccn2)N(C)S(=O)(=O)c2ccccc21 (configuration not stated) | -0.965% [at 35.5 µM] (inactive) |
| O=C(O)CC(C(=O)O)S(=O)(=O)O (configuration not stated) | -0.113% (inactive) |
| [O-][n+]1cccc(CO)c1 | -0.646% [at 35.5 µM] (inactive) |
| CC(=O)c1ccccc1[N+](=O)[O-] | -0.535% (inactive) |
| Cc1cccc(C)c1NC(=O)CC12CCCN1CCC2 | 0.324% [at 35.5 µM] (inactive) |
| OCCCCCO | -0.933% (inactive) |
| CC(COc1ccccc1)NN (configuration not stated) | -0.453% [at 35.5 µM] (inactive) |
| Cc1cc(C)c(N=Nc2c(O)c(S(=O)(=O)O)cc3cc(S(=O)(=O)O)ccc23)cc1C | -0.827% [at 7.01 µM] (inactive) |
| Nc1c2c(nc3c1CCC3)CCCC2 | -0.376% [at 35.5 µM] (inactive) |
| O=S(=O)(O)c1cccc2c(S(=O)(=O)O)cccc12 | -1.81% (inactive) |
| CCCCCCCCN1CCCC1=O | 1.42% (inactive) |
| O=S(=O)(O)c1cccc(S(=O)(=O)O)c1 | -0.546% (inactive) |
| CCCO[Si](OCCC)(OCCC)OCCC | 0.205% (inactive) |
| CC[C@H]1OC(=O)[C@H](C)[C@@H](O[C@H]2C[C@@](C)(OC)[C@@H](O)[C@H](C)O2)[C@H](C)[C@@H](O[C@@H]2O[C@H](C)C[C@H](N(C)C)[C@H]2O)[C@](C)(OC)C[C@@H](C)C(=O)[C@H](C)[C@@H](O)[C@]1(C)O | -0.695% (inactive) |
| C=CCCCCCCCCC(=O)OCC | -0.973% (inactive) |
| CO[Si](C)(OC)c1ccccc1 | 0.374% (inactive) |
| C=CCCC(=O)O | -0.556% (inactive) |

| Compound | activation |
| --- | --- |
| O=Cc1cccc(Br)c1 | 0.0404% (inactive) |
| CN1C(C)(C)CC(O)CC1(C)C | -1.76% (inactive) |
| C[N+]1(CC2COC(c3ccccc3)(c3ccccc3)O2)CCCCC1 (configuration not stated) | 0.207% [at 15.8 µM] (inactive) |
| Clc1cc(Cl)cc(Cl)c1 | 0.512% (inactive) |
| CCOC(=O)COC(=O)c1ccccc1C(=O)OCC | -0.204% (inactive) |
| CC1=NN(c2cccc(S(=O)(=O)O)c2)C(=O)C1 | -0.512% (inactive) |
| CN1CCC(=C2c3ccccc3CCc3cccnc32)CC1 | 1.6% [at 35.5 µM] (inactive) |
| Cc1nc(C2CCCCC2)c(-c2ccc(S(N)(=O)=O)c(F)c2)o1 | -0.0272% [at 35.5 µM] (inactive) |
| Nc1ccn([C@@H]2O[C@H](CO)[C@@H](O)C2(F)F)c(=O)n1 | 0.72% [at 35.5 µM] (inactive) |
| CCCCCCC1CCC(=O)O1 (configuration not stated) | -1.11% (inactive) |
| C=COCC1CCC(COC=C)CC1 (configuration not stated) | -0.848% (inactive) |
| CC1(C)OC[C@@H](COC(=O)CCc2ccc(OC[C@@H](O)CNCCNC(=O)N3CCOCC3)cc2)O1 | -1.24% [at 35.5 µM] (inactive) |
| CC(=O)Oc1cccc(C)c1 | -1.13% [at 35.5 µM] (inactive) |
| CCC(C(=O)NC(=O)NC(C)=O)c1ccccc1 (configuration not stated) | 0.236% [at 35.5 µM] (inactive) |
| O=C(O)CCCC[P+](c1ccccc1)(c1ccccc1)c1ccccc1 | 0.204% [at 35.5 µM] (inactive) |
| CCCCOCCOC(=O)CCCCCCCCC(=O)OCCOCCCC | -0.8% (inactive) |
| CCNC(=O)[C@@H]1CCCN1C(=O)[C@H](CCCN=C(N)N)NC(=O)[C@H](CC(C)C)NC(=O)CNC(=O)[C@H](Cc1ccc(O)cc1)NC(=O)[C@H](CO)NC(=O)[C@H](Cc1c[nH]c2ccccc12)NC(=O)[C@H](Cc1cnc[nH]1)NC(=O)[C@@H]1CCC(=O)N1 ([pGlu]HWSYGLRP-NHEt) | -0.614% [at 35.5 µM] (inactive) |
